# Results published in PubChem BioAssay (NCATS).
# Inconclusive results are not listed. Unmarked numbers belong to inactive results. Calls come from the whole dose curve; as a rule, active = well fitted cell-killing curve with a large enough effect; inconclusive = small, poorly fitted or top-dose-only effect, or effect the other way; inactive = flat fitted curve, though single readings scatter. Where a SMILES comes first, the peptide text is derived from it. [ ]: non-standard residue; d: D form. 2Abz = Nc1ccccc1C(=O)O
# System: Tov112D
# Experiment: Primary qHTS to identify gynecologic anti-cancer compounds using libraries of approved drugs and bioactive compounds (AID 1345084); note: nearly all actives have a fitted effect of over 55% in size
# Conditions: Gynecologic cancer cell panel viability, ATPlite luminescence, 48 h; series mostly up to 57.5 µM; activity change, negative = cytotoxicity: at the top concentration
# Method in brief: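 Measured: luminescence after ATPlite addition (15 min, RT). Exposure: 48 h, 37 C, 5% CO2.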
# % is set by controls: 0 for no effect and ±100 for the full control effect.
row,Compound,"activity change, negative = cytotoxicity"
1,CC(=O)O[C@H](C[C@@H](C)[C@H]1C(=O)[C@H](O)[C@@]2(C)[C@@H]3CCC4C(C)(C)[C@@H](O[C@@H]5OC[C@H](O)[C@H](O)[C@H]5O)CC[C@@]45C[C@@]35CC[C@]12C)[C@@H]1OC1(C)C (stereo partly specified),-4.82% [at 25.3 µM]
2,CC1OC(OC2C(C)OC(OC3C(OC(=O)/C=C/c4ccc(O)cc4)C(CO)OC(OC4(COC(=O)/C=C/c5ccc(O)cc5)OC(CO)C(O)C4O)C3OC3OCC(O)(CO)C3O)C(O)C2O)C(O)C(O)C1O (stereo unspecified),-2.2% [at 11.6 µM]
3,CC(/C=C/[C@]1(O)[C@@]2(C)CO[C@@]1(C)C[C@@H](O)C2)=C\C(=O)O[C@@H]1O[C@H](CO)[C@@H](O)[C@H](O)[C@H]1O,-3.14% [at 25.3 µM]
4,C=C1C(=O)OC2CC(C)=C(C(C)CCCO[C@@H]3O[C@H](CO)[C@@H](O)[C@H](O)[C@H]3O)C(O)C12 (stereo partly specified),5.58% [at 25.3 µM]
5,O=C(O[C@H]1[C@@H]2C[C@@H]3OC[C@@](O)([C@H]2[C@H](O[C@@H]2O[C@H](CO)[C@@H](O)[C@H](O)[C@H]2O)O3)[C@@H]1O)c1ccccc1,10.5% [at 25.3 µM]
6,CC(=O)c1c(C)cc(O)cc1O[C@@H]1O[C@H](CO)[C@@H](O)[C@H](O)[C@H]1O,-2.87% [at 38.5 µM]
7,CC1CCC(=O)CC(O)C(O)CC(=O)O1 (stereo unspecified),6.19%
8,CC1(C)CC2C(O)C3=C(CC(C)(O)C2C1)C(=O)OC3O (stereo unspecified),-1.51%
9,CC[C@H](/C=C/[C@@H](C)[C@H]1CC[C@H]2[C@@H]3CC=C4C[C@@H](O)CC[C@]4(C)[C@H]3CC[C@]12C)C(C)C,-1.77% [at 6.55 µM]
10,CC(=O)O[C@H]1[C@H](C)[C@@H](O)[C@H]2[C@@H]1C=C(C(=O)O)[C@H]1C[C@@H]3[C@H]([C@H]21)[C@H]1C(=O)O[C@@H]2CC[C@@]3(C)O[C@]1(O)[C@@H]2C,-0.713% [at 25.3 µM]
11,CC(=O)OC(CSC1CCC(=O)OC(C)CCC(=O)C1)C(=O)O (stereo unspecified),3.74% [at 38.5 µM]
12,CC(/C=C/C1(O)C(C)CC(O)CC1(C)C)OC1OC(CO)C(O)C(O)C1O (stereo unspecified),1.84% [at 38.5 µM]
13,CC(=O)N[C@H]1CCN(c2ccc(C3=NOC(CN[S+](=O)([O-])C(C)C)C3)cc2F)C1 (stereo partly specified),0.0695%
14,CC1CCC2C(C)(C)C(O)CCC2(C)C12Cc1c(O)cc3c(c1O2)C(N)=NC3 (stereo unspecified),2.38% [at 38.5 µM]
15,CNC(=O)Nc1ccc(OC)c(NC(=O)NC(=O)c2cc(F)c(F)cc2Cl)c1,5.22%
16,CCCC(N[C@@H](C)C(=O)N1[C@H](C(=O)O)C[C@@H]2CCCC[C@@H]21)C(=O)OCC (stereo partly specified),-5.58%
17,C/C=C(\C)C(=O)O[C@@H](C)[C@H]1CC[C@]2(O)C3CCC4C[C@@H](OC5CC(OC)C(OC6CC(OC)C(OC7CC(OC)C(OC8OC(C)C(OC9OC(CO)C(O)C(O)C9O)C(OC)C8O)C(C)O7)C(C)O6)C(C)O5)CC[C@]4(C)C3[C@H](O)[C@@H](O)[C@]12C (stereo partly specified),8.06% [at 6.55 µM]
18,CC1OC(O[C@H]2[C@@H](O)C[C@@]3(C)C([C@H](O)C[C@]4(C)C3CC=C3C5CC(C)(C)CC[C@]5(C(=O)OC5OC(CO)C(O)C(O)C5OC5OCC(OC6OCC(OC7OCC(O)C(O)C7O)C(O)C6O)C(OC6OCC(O)(CO)C6O)C5O)CC[C@]34C)[C@]2(C)CO)C(O)C(O)C1O (stereo partly specified),7.32% [at 6.55 µM]
19,CCC(=O)N[C@@H]1Cc2ccccc2[C@H](c2ccccc2)C1,7.58%
20,CCC(C)C1NC(=O)C2CCCN2C(=O)C(C(C)C)NC(=O)c2ccccc2NC(=O)C(Cc2ccc(O)cc2)NC(=O)C(C)NC(=O)C(C(C)O)NC1=O (stereo unspecified) (cyclo([2Abz]VPITAY); configuration not given here),-0.0273% [at 25.3 µM]
21,C=C1CCC2C(C)(C(=O)O)CC(O)CC2(C)C1CC/C(C)=C/C(=O)O (stereo unspecified),3.28% [at 38.5 µM]
22,COc1cc([C@@H]2Oc3c(OC)cc(CCCO)cc3[C@@H]2CO[C@@H]2O[C@H](CO)[C@@H](O)[C@H](O)[C@H]2O)ccc1O,7.75% [at 25.3 µM]
23,COc1cccc(-c2ccc([C@@H](Oc3cc(-c4ccc(C[C@H](N)C(=O)O)cc4)nc(N)n3)C(F)(F)F)cc2)c1,10.3%
24,CCNC(=O)CCC/C=C\C[C@@H]1[C@@H](/C=C/C(O)CCc2ccccc2)[C@@H](O)C[C@@H]1O (stereo partly specified),17.6%
25,Cc1[nH]cnc1C1CCN(c2nc3cccc4c3n2CCC4=O)CC1,5.65%
26,C=C(C)[C@@H](C)[C@H]1O[C@]23C[C@]4(CO2)C(CCC2[C@@]5(C)CC[C@H](O[C@@H]6OC[C@H](O)[C@H](O[C@@H]7O[C@H](CO)[C@@H](O)[C@H](O)[C@H]7O)[C@H]6O[C@@H]6O[C@@H](CO)[C@H](O)[C@H]6O)C(C)(C)C5CC[C@]24C)C3[C@@](C)(O)[C@@H]1OC(C)=O (stereo partly specified),3.31% [at 11.6 µM]
